In the library only some 2.4% were active in any assay of this set; here they are far more common.
Cruzain inh noDet: qHTS Assay for Promiscuous and Specific Inhibitors of Cruzain (without detergent); Potency, µM, for inactives: max response, negative = inhibition, most hits filed as inhibitors; Cruzipain (Trypanosoma cruzi), P25779; purified cruzain, Z-FR-AMC fluorescence, no detergent; AID 1476, 2009; 200,000 compounds, 2.3% hits;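 also: plate controls were enzyme without inhibitor for no effect and buffer without enzyme for full effect; nearly all actives have a fitted effect of over 40% in size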
Target sequence (P25779 123-467 limits assumed): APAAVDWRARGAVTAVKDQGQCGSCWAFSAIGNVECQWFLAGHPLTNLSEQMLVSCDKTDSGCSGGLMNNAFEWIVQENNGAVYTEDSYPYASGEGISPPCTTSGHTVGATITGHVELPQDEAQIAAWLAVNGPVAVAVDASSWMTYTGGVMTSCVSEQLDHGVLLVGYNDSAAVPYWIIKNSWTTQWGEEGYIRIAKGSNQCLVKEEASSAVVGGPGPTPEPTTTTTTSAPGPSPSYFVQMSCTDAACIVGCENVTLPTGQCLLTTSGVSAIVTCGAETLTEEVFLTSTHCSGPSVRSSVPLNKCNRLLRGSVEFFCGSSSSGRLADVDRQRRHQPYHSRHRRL
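Detergent-free condition (0.00005% Triton X-100) in acetate buffer pH 5.5 with DTT. 1.5 nM enzyme and compound were pre-mixed 15 min, then 2 uM Z-FR-AMC substrate added; reaction progress from fluorescence change between first and third reads (60 s).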
Cruzain inh Det: qHTS Assay for Promiscuous and Specific Inhibitors of Cruzain (with detergent); AID 1478, 2009; Potency, µM, for the others: max response, negative = inhibition, usual class: inhibitors; 200,000 compounds, 0.43% hits; purified cruzain, Z-FR-AMC fluorescence, 0.01% Triton; Cruzipain (Trypanosoma cruzi), P25779;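 also: plate controls were neutral wells for no effect and buffer without enzyme for full effect; nearly all actives have a fitted effect of over 40% in size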
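In this qHTS format, compounds are incubated with 1.5 nM cruzain for 15 min at room temperature before 2 uM Z-FR-AMC is added. Release of AMC is followed at 360/450 nm, and progress is taken as the 60 s fluorescence difference.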
* marks the source's active call; other numbers are inactive results; ? = inconclusive. Calls follow the shape of the dose curve; as a rule, active = well fitted curve in the direction sought with a large enough effect; inconclusive = small, poorly fitted or top-dose-only effect, or another doubt; inactive = no such curve, though single readings can be large; an effect the other way counts as inactive or inconclusive. Potency is read from the fitted curve at half-maximal effect.

SMILES	Cruzain inh noDet	Cruzain inh Det
COc1cc(C(=O)n2nc(-c3ccco3)nc2NCc2ccc(Cl)cc2)cc(OC)c1OC	-12%	-3%
CCCCOc1ccc(NC(=O)C(=O)NCCC2=CCCCC2)cc1	10µM*	3%
CCCn1c(-c2ccc(F)cc2)nc2c(NCCN(C(C)C)C(C)C)nc(C)nc21	-4%	-5%
CC(C)(C)c1ccc(-c2csc(NC(=O)CN3C(=O)NC4(CCCCC4)C3=O)n2)cc1	7.9µM*	2%
C(=N\Nc1nc(-c2ccccc2)cs1)/c1cccs1	25µM*	-6%
CN1C(=O)c2ccccc2Sc2ccc(NC(=O)NCc3cccc(Cl)c3)cc21	?	-8%
Cc1ccc(-c2cc(C(=O)Nc3ccc4c(c3)OCCO4)c3ccccc3n2)cc1	10µM*	-1%
N#Cc1c(Cl)nc(Cl)c2c1CCN(Cc1ccccc1)C2	-22%	-9%
CCCCCCCc1cc2c(cn1)=C(OC)C(C)(OC(C)=O)C(=O)C=2Cl (configuration not stated)	-9%	-2%
CCN(CC)c1ccc(CNS(=O)(=O)c2cc3c(cc2C)NC(=O)CO3)cc1	-1%	4%
O=C(CNC(=O)C(c1ccccc1)c1ccccc1)OCC(=O)c1cccs1	13µM*	20µM*
CCOC(=O)Oc1ccc2c(=O)c(Oc3cccc(C)c3)coc2c1	-11%	-5%
COC(=O)C1=C(C(=O)OC)[C@@H]2N(Cc3ccccc3)c3ccccc3[C@@]23C[C@@H](C(=O)OC)N(C(=O)NCc2ccccc2)C3=C1	9%	0%
COc1ccc(CCNC(=O)CSc2nc3ccccc3nc2Cc2ccc(Cl)cc2)cc1OC	?	-1%
COc1ccccc1CCNC(=O)CCCn1c(=O)c2cccn2c2cccnc21	9%	-2%
COc1cc(Cl)c(C)cc1NC(=O)CSc1nc2c(c(=O)[nH]1)CCC2	4%	-8%
Cc1ccccc1NC(=O)N1CCc2c(sc3c2CCCC3)C1c1ccccc1 (configuration not stated)	?	0%
Cc1ccc(N2C(=O)CC(Sc3nc(-c4ccccc4)c4cc(Cl)ccc4n3)C2=O)c(C)c1 (configuration not stated)	16µM*	-8%
Cc1ccc(C)c(CN2C(=O)C3CCCN3c3ccc(C#N)cc32)c1 (configuration not stated)	16µM*	-5%
CN(C)CCNC(=O)C(=O)NCC(c1cccnc1)N1CCN(c2ccccc2)CC1 (configuration not stated)	?	-10%
O=C1OC2(c3cc(Br)c(O)c(Br)c3Oc3c2cc(Br)c(O)c3Br)c2c(Cl)c(Cl)c(Cl)c(Cl)c21	?	16µM*
Cc1nc2ncnn2c(C)c1CCC(=O)NCc1ccc(Cl)cc1	-6%	0%
Cc1cccc(OCC(=O)Nc2ccc(OCc3cc(=O)n4cc(C)ccc4n3)cc2)c1	-3%	3%
COc1ccc(-c2nc3cnc(N4CCN(C)CC4)nc3n(Cc3ccc(F)cc3)c2=O)cc1	5%	-1%
CN(C)C(=O)c1ccc(-c2cncnc2NCc2cccnc2)cc1	1%	1%
SMILES	Cruzain inh noDet	Cruzain inh Det
COC(=O)CSc1nc(N)c2c3c(sc2n1)C(c1ccccc1)SC(c1ccccc1)C3 (configuration not stated)	13µM*	?
O=C(Nc1ccc2nc3n(c(=O)c2c1)CCCCC3)C(=O)Nc1ccccc1F	-8%	-9%
CC(C)CNc1ncnc2onc(-c3ccc(Cl)cc3)c12	-5%	-3%
COc1ccc2[nH]cc(CCNc3ccnc(-c4ccccc4Cl)n3)c2c1	14%	-8%
CCOC(=O)c1cc(OC(=O)c2ccc(Cl)cc2)n(-c2ccccc2)n1	10%	-4%
COc1cc(Nc2nc(SCc3ccccc3Cl)nc3ccccc23)cc(OC)c1	16µM*	1%
COc1cccc(/C(O)=C/c2nc3ccc(C(=O)NCCc4cccc(C)c4)cc3[nH]c2=O)c1	20µM*	-3%
CCCOc1ccc(NC(=O)CC2C(=O)N(c3ccc(C)cc3)C(=O)N2C2CCCC2)cc1 (configuration not stated)	5%	-6%
O=C(NN1CCOCC1)c1cc(-c2cccs2)nc2ccccc12	10%	-9%
CCOC(=O)c1c(NC(=O)C2c3ccccc3Oc3ccccc32)sc(C(N)=O)c1C	-24%	2%
CCOc1cccc(C2c3[nH]c4ccccc4c3CCN2C(=O)CSCc2ccc(F)cc2)c1 (configuration not stated)	-3%	8%
COc1ccc(-c2cc(C(F)(F)F)nc(SCC(=O)NC(C)c3ccccc3)n2)cc1 (configuration not stated)	-2%	-4%
O=C(CSc1nnc2c3ccccc3c3ccccc3c2n1)Nc1ccccc1F	7.9µM*	-17%
CN1/C(=C\C(=O)COC(=O)CNC(=O)c2ccccc2F)C(C)(C)c2ccccc21	20µM*	22µM*
O=C1c2ccccc2C(O)N1c1ccc(Cl)cc1 (configuration not stated)	-27%	-2%

Assay outcomes from PubChem BioAssay.
